Shown are actives, neighbours in structure and some others; about 19% of the full set was active somewhere.
DT40 TDP1 no CPT: qHTS for Inhibitors of human tyrosyl-DNA phosphodiesterase 1 (TDP1): qHTS in cells in absence of CPT; DT40 Tdp1-/- hTDP1 cells, no CPT, ATP luminescence, 48 h; Potency, µM (doses to about 46.2 µM), without a hit: top-dose activity change, negative = growth inhibition, hits mostly inhibitors; 15% of 420,000 active; AID 686978, 2013; note: potency is the fitted concentration of half-maximal effect; % is set by controls: 0 for no effect and ±100 for the full control effect; nearly all actives have a fitted effect of over 55% in size
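No-CPT arm: Tdp1-/-;hTDP1 DT40 cells (400/well) plus compounds, incubated ≥48 hr at 37 °C. Readout CellTiter-Glo luminescence.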
HepG2 tox: HepG2 cytotoxicity, counter-screen for TGF-b inhibitors; Potency, µM (series often up to 46.1 µM), for the others: at the top dose activity change, negative = cytotoxicity, most hits filed as cytotoxic; HepG2 CAGA-GFP viability, ATP luminescence, 18 h; 0.76% of 410,000 active; note: potency is the fitted concentration of half-maximal effect
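CellTiter-Glo luminescence gave cytotoxicity after 18 hours at 37 degrees C. The cells were HepG2 CAGA-GFP in 1% FBS DMEM, stimulated with 500 pg/mL TGF-beta after compound addition. %Activity was normalised to no-cell wells (complete cell-killing) and DMSO (no toxicity), and curves were fitted and classified.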
TDP1 cell CPT: DT40-hTDP1 cell growth loss with CPT | chicken DT40 Tdp1-/-;hTDP1 cells + 20 nM CPT, ATP luminescence, 48 h | Potency, µM (top dose mostly 46.2 µM), inactives show at the highest dose activity change, negative = growth inhibition, actives largely listed as inhibitors | 12% of 420,000 active | AID 686979; note: potency is the fitted concentration of half-maximal effect; % is set by controls: 0 for no effect and ±100 for the full control effect; nearly all actives have a fitted effect of over 55% in size
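Chicken DT40 Tdp1-/- cells complemented with human TDP1, 400 cells/well, exposed to compounds plus 20 nM camptothecin for at least 48 h at 37 C; viability read as ATP content by CellTiter-Glo luminescence.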
IL1B secr inh: inflammasome signaling inhibition, IL-1 beta readout; THP-1 LPS/ATP IL-1B secretion, AlphaLISA, 16 h; active compounds read low; 4.7% of 360,000 active; activity change, % at 57.5 µM; AID 743279; in the data active = activity change below about -50%; inconclusive = mostly about -30% to -49%; note: % is set by controls: 0 for no effect and ±100 for the full control effect
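THP-1 cells pretreated 1 hr with compounds (up to 57.5 uM final), then stimulated with LPS (250 ng/mL final) plus ATP (1.25 mM final); secreted IL-1B measured by AlphaLISA after 16 hr, decreased signal indicating inhibition.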
TGFb SMAD3 inh: TGF-b pathway inhibition; HepG2 CAGA-GFP TGF-b/SMAD3 reporter, GFP fluorescence, 18 h; TGF-beta stimulated, 500 pg/mL final; 1.2% of 410,000 active; Potency, µM (highest dose often 46.1 µM), inactives show top-dose activity, negative = inhibition, actives largely listed as inhibitors; note: potency is the fitted concentration of half-maximal effect; % is set by controls: 0 for no effect and ±100 for the full control effect; nearly all actives have a fitted effect of over 65% in size
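Using HEPG2 CAGA-GFP reporter cells at 1000 cells/well, we pinned test compounds, stimulated with recombinant TGF-beta (500 pg/mL final) and measured total well GFP after 18 h.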
ASM inhibitor: blocks human secretory acid sphingomyelinase; P17405; placental ASM, HMU-PC fluorogenic substrate, 60 min; Potency, µM (highest dose often 57.5 µM), for inactives: top-dose activity change, negative = inhibition, hits mostly inhibitors; 0.006% of 340,000 active; AID 504937; note: potency is the fitted concentration of half-maximal effect
Target sequence (P17405 47-631 limits assumed): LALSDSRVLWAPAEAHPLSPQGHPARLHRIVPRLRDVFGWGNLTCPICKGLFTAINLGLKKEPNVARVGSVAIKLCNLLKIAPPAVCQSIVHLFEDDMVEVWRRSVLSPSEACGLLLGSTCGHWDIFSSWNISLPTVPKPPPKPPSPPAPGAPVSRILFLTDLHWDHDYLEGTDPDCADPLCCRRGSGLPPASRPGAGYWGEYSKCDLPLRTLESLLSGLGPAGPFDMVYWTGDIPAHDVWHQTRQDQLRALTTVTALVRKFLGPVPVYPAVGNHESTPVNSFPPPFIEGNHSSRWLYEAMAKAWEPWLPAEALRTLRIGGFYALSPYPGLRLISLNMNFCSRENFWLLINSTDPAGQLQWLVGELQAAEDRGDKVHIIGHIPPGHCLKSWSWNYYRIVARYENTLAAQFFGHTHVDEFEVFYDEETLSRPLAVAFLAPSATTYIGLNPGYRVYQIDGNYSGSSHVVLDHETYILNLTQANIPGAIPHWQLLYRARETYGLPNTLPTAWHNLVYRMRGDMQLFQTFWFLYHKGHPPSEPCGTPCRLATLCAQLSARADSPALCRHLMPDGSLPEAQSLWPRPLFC
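Fluorescence read-out (Ex 386 nm, Em 447 nm) after stopping the reaction at pH 10. Enzyme: ASM from human placenta; substrate HMU-PC0, 9 uM final; 60 min, 37 °C. Compound preincubation 10 min, ambient temperature.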
Numbers without * were called inactive; ? = inconclusive; · = no result given; ! = not active in a repeat; [ ] = remark or other dose. Unless noted, calls come from the whole dose curve; as a rule, active = well fitted curve in the direction sought with a large enough effect; inconclusive = small, poorly fitted or top-dose-only effect, or another doubt; inactive = no such curve, though single readings can be large; an effect the other way counts as inactive or inconclusive.

SMILES | DT40 TDP1 no CPT | HepG2 tox | TDP1 cell CPT | IL1B secr inh | TGFb SMAD3 inh | ASM inhibitor
OC(c1ccc(Cl)c(F)c1)c1ncc(-c2cccc(C(F)(F)F)c2)[nH]1 (stereo not given) | 23.1µM* | -92.1% | ? | 0.0 | ? | ·
CC1(C)S[C@@H]2[C@H](NC(=O)[C@H](N)c3ccccc3)C(=O)N2[C@H]1C(=O)OCOC(=O)[C@@H]1N2C(=O)C[C@H]2S(=O)(=O)C1(C)C | 1.5% | · | 6.9% | · | · | ·
O=c1cnnc(N/N=C/c2ccccn2)[nH]1 | 3.26µM* | -24.2% | 4.61µM* | 186.8 | -29.8% | 3.3%
CCCCCCCCN1[C@@H](CC(C)=O)c2ccc(/C=C/C(C)=O)cc2S1(=O)=O | 5.62µM* | -16.4% | 3.98µM* | · | ? | ·
COc1cccc(NC(=O)Cn2c(=O)n(-c3ccccc3)c(=O)c3ccc(C(=O)NCc4ccc5c(c4)OCO5)cc32)c1 | ? | -17.0% | ? | · | -2.0% | ·
Cc1nc(SCC(=O)N2CCC(Cc3ccccc3)CC2)[nH]c(=O)c1C | 23.1µM* | -13.4% | 16.4µM* | 9.5 | ? | 0.4%
Fc1ccc(-c2cc3nc(-c4ccccc4)cc(N4CCOCC4)n3n2)cc1 | 23.1µM* | -6.3% | 13µM* | -3.5 | 0.2% | 221.8%
CCN(CC)CCCNC(=O)c1cn(CC)c2ccc(S(=O)(=O)N(C)C3CCCCC3)cc2c1=O | 6.3% | -11.1% | -1.0% | ? | 11.5% | -1.8%
Cc1ccc2c(c1)c1c(n2CC(O)CN2C(=O)CNC2=O)C(=O)CCC1 (stereo not given) | 3.8% | 2.4% | 7.2% | -10.4 | -10.5% | 86.2%
COCCn1c(SCC(=O)N2CCCc3ccccc32)nc2c(c1=O)SC(C)C2 (stereo not given) | ? | -15.0% | ? | -24.4 | -28.5% | -3.2%
C[C@@H]1CCCCO[C@H](CN(C)C(=O)NC2CCCCC2)[C@@H](C)CN([C@H](C)CO)C(=O)c2cc(NC(=O)c3ccccc3)ccc2O1 | 20.6µM* | -30.7% | ? | ? | 0.7% | ·
CC(OC(=O)c1cnc(Cl)c(Cl)c1)C(=O)NCc1ccccc1 (stereo not given) | 2.6% | -5.0% | ? | -87.2* | -8.3% | -3.1%
O=C(NCc1cccnc1)C(=O)Nc1nc(C23CC4CC(CC(C4)C2)C3)cs1 | 16.4µM* | -40.8% | ? | 16.0 | 0.0% | -3.1%
COC(=O)C1=C(C)N(CC2CC2)C(=NCc2cccc(Cl)c2)N[C@H]1c1ccccc1 | ? | -33.8% | 16.4µM* | -61.7* | ? | 7.1%
Cc1ccccc1NS(=O)(=O)c1ccc(C(=O)N2CCN(c3ccccn3)CC2)cc1 | 14.6µM* | -19.3% | ? | -3.6 | -0.6% | 4.0%
O=C(N1CCN(c2ncccn2)CC1)C12CC3CC(CC(C3)C1)C2 | -29.1% | -18.0% | -13.1% | 17.9 | 0.6% | 5.3%
C=C1CCC2[C@](C)(CO)[C@H](O)CC[C@@]2(C)[C@@H]1C/C=C1/C(=O)OC[C@H]1O (stereo not given in full) | -27.5%[9.04 µM] | · | 13.6%[9.04 µM] | · | · | ·
C[C@H]1C[C@H]2[C@@H]3CCC4=CC(=O)C=C[C@]4(C)[C@H]3C(=O)C[C@]2(C)[C@@]1(O)C(=O)CO | -25.1% | · | -11.5% | · | · | ·
Cc1ccc(C)c(Nc2ccc3nonc3c2[N+](=O)[O-])c1 | 14.8% | -0.7% | 2.8% | 22.6 | -12.2% | -12.0%
CCC(C)NC(=O)c1cnn2c1NC(c1cccs1)CC2C(F)(F)F (stereo not given) | -28.4% | -7.2% | -10.0% | -14.6 | 15.5% | 0.9%
Cc1ccc(Cl)cc1Nc1nn2c(=O)c3ccc(C(=O)NC(C)c4ccccc4)cc3nc2s1 (stereo not given) | 3.26µM* | -9.9% | 6.51µM* | · | -25.1% | ·
O=C(O)/C=C/C(=O)Nc1cccc(C(F)(F)F)c1 | -6.2% | -10.7% | 0.5% | -13.0 | -6.1% | -3.1%
Cc1cc(=O)[nH]c(SCC(=O)N2CCC(Cc3ccccc3)CC2)n1 | 6.1% | -3.4% | 2.9% | ? | 5.6% | -1.8%
CCN(CC)CCC(=O)N1c2ccccc2CCc2ccc(NC(=O)OC)cc21 | -6.8% | -1.0% | -21.1% | -62.5* | ? | 4.6%
Cc1ccc(CNC(=O)c2ccc(S(=O)(=O)Nc3c(C)n(C)n(-c4ccccc4)c3=O)cc2)cc1 | 20.6µM* | 0.5% | ? | 7.2 | -10.3% | 7.3%
SMILES | DT40 TDP1 no CPT | HepG2 tox | TDP1 cell CPT | IL1B secr inh | TGFb SMAD3 inh | ASM inhibitor
CCOC(=O)Cn1c(=O)cc(-c2ccccc2)c2c(C)nn(C)c21 | ? | -14.2% | ? | · | -23.9% | ·
Cc1ccc(NC(=O)CNC(=O)Cn2c(C)cc3ccccc3c2=O)cc1F | -1.9% | 6.0% | -8.3% | · | -15.1% | ·
c1ccc(CNc2nc(N3CCN(Cc4ccccc4)CC3)nc3ccccc23)cc1 | 16.4µM* | 28.2µM* | ? | · | ? | 16.3%
COCCn1c(N)c(C(=S)NC(=O)c2cccs2)c(=O)[nH]c1=O | ? | -2.6% | 10.3µM* | -8.8 | -4.1% | 4.3%
COc1ccc(N(C)C(=O)c2cc3c(s2)-c2ccc(Cl)cc2S(=O)(=O)C3)c(OC)c1 | ? | -1.9% | 18.4µM* | -9.2 | -17.1% | -6.7%
C=CCc1ccc(OCC(O)CN2CCN(c3ccccc3OC)CC2)c(OC)c1 (stereo not given) | -8.3% | -30.0% | -19.3% | ? | ? | 0.5%
CCc1ccc(NCc2nc3ccccc3c(=O)[nH]2)cc1 | -11.6% | -16.1% | -9.5% | 21.5 | -0.7% | -17.9%
COc1ccc(C(=O)N/N=C(\Cc2ncc[nH]2)c2ccccc2)cc1 | 2.91µM* | -4.6% | 5.17µM* | 42.3 | -1.7% | -2.6%
CCN1CCN(c2nc(Nc3cccc(OC)c3)nc(N)c2[N+](=O)[O-])CC1 | 9.2µM* | -9.9% | 13µM* | -28.8 | -2.8% | -10.5%
O=C(Nc1ccc2c(c1)OCO2)C1CCCN(S(=O)(=O)c2cccs2)C1 (stereo not given) | ? | -47.5% | 16.4µM* | -9.7 | -5.9% | -1.5%
O=[N+]([O-])c1ccccc1Nc1nc(-c2cccnc2)cs1 | ? | -17.9% | ? | -7.5 | -3.6% | -9.4%
Cc1nnsc1C(=O)N1CCC(CO)(Cc2ccccc2Cl)CC1 | ? | 8.7% | ? | -2.7 | 3.3% | -0.7%
CCOC(=O)C1CCN(c2cc3c(cc2NC(=O)c2ccccc2F)n(C)c(=O)n3C)CC1 | -14.8% | -4.9% | -24.4% | 55.5 | 9.2% | 7.4%
O=S1(=O)CCOC[C@H](CC2CCCCC2)N1Cc1ccccc1Br | 20.6µM* | 7.08µM*! | ? | -10.5 | 12.6µM* | -18.6%
CCOC(=O)N1CCC(NC(=O)c2ccc3c(c2)N(Cc2ccccc2)C(=O)c2ccccc2S3=O)CC1 (stereo not given) | -2.1% | 0.3% | -0.8% | · | 6.0% | ·
CC(=O)N1N=C(c2cccc([N+](=O)[O-])c2)OC1c1ccc(Cl)cc1Cl (stereo not given) | ? | -0.3% | -10.2% | -51.6* | -16.1% | -11.1%
